{
  "source": "PubChem BioAssay (Tox21)",
  "note": "A number with no mark means an inactive call. Active and inactive are the calls of the source. Calls follow the shape of the dose curve; as a rule, active = well fitted curve in the direction sought with a large enough effect in the repeat runs; inconclusive = weak or mixed curves; inactive = flat fitted curve, though single readings scatter. % is scaled to controls: 0 for no effect and ±100 for the full control effect.",
  "data": [
    {"assay": "qHTS assay to test for compound auto fluorescence at 535 nm (green) in HepG2 cell free culture (AID 720686)", "conditions": "Cell-free medium, green autofluorescence 485/535 nm; series mostly up to 46 µM", "from_the_text": "U.S. Tox21 Program National Center for Advancing Translational Sciences [NCATS] NIH Chemical Genomics Center [NCGC] U.S. Environmental Protection Agency [EPA] National Institutes of Environmental Health Sciences [NIEHS] National Toxicology Program [NTP] U.S. Food and Drug Administration [FDA] Tox21 Assay Overview: Compound auto fluorescence often interferes with screening of the compound library against various biological targets and signaling pathways. Some of these compounds may have fluorophoric properties. Such properties may interfere with the assay outputs resulting in false positives and/or negatives. To decrease such complications and ensure the compound activities are relevant in terms of biological response, the Tox21 10K compound library was screened for auto fluorescence. From the fluorophores used as reporter signals in our screening assays, the auto fluorescence equivalencies of compounds against three fluorophores have been evaluated: Triamterene, Fluorescein and Rose Bengal sodium for blue, green and red fluorescence, respectively. The fluorescence intensities were measured using Excitation/Emission wavelengths at 405/460nm, 485/535nm and 540/590nm for blue, green and red labels, respectively. This assay includes the green fluorescence data.\nTox21 Assay Protocol Summary: 5 uL of culture medium (MEM containing 10% FBS) per well was dispensed into black wall/clear bottom 1536-well plates using a Multidrop Combi Dispenser (ThermoFisher Scientific, Waltham, MA). After 23 nL compound or DMSO vehicle was transferred into assay plate by a pintool work station (Kalypsys, San Diego, CA), fluorescence intensities in the assay plates were measured by an Envision (PerkinElmer, Shelton, CT) plate reader using three labels for measuring blue, green and red fluorescence at […] 460, 535 and 590nm respectively.", "values": [
      {"smiles": "CC(=O)OCC(=O)[C@@]1(O)CC[C@H]2[C@@H]3CCC4=CC(=O)CC[C@]4(C)[C@H]3C(=O)C[C@@]21C", "outcome": "inactive"},
      {"smiles": "Nc1nc2c(ncn2COC(CO)CO)c(=O)[nH]1", "outcome": "inactive"},
      {"smiles": "O=C(O)CN(CCOCCOCCN(CC(=O)O)CC(=O)O)CC(=O)O", "outcome": "inactive"},
      {"smiles": "COc1ccccc1OCC(O)CN1CCN(CC(=O)Nc2c(C)cccc2C)CC1", "note": "(stereo not given)", "outcome": "inactive"},
      {"smiles": "CCOc1ccc(C(=O)OCCN(CC)CC)cc1", "outcome": "inactive"},
      {"smiles": "C[N+](C)(C)CCCCCC[N+](C)(C)C", "outcome": "inactive"},
      {"smiles": "O=c1cc(-c2ccccc2)oc2ccccc12", "outcome": "inactive"},
      {"smiles": "CCOC(=O)c1cccc(N)c1", "outcome": "inactive"},
      {"smiles": "CN(C)CCCN1c2ccccc2CCc2ccc(Cl)cc21", "outcome": "inactive"},
      {"smiles": "CCCCCCCCCCCCCC=O", "fluorescence, % of fluorescein control": "0.0349% [at 3.72 µM]"},
      {"smiles": "CCCCNC(=O)NCCCC", "outcome": "inactive"},
      {"smiles": "O=C(CCCN1CCC(O)(c2cccc(C(F)(F)F)c2)CC1)c1ccc(F)cc1", "outcome": "inactive"},
      {"smiles": "CO[C@]12C[C@@H](COC(=O)c3cncc(Br)c3)CN(C)[C@@H]1Cc1cn(C)c3cccc2c13", "outcome": "inactive"},
      {"smiles": "CCN(CC)CCOCCOC(=O)C1(c2ccccc2)CCCC1", "outcome": "inactive"},
      {"smiles": "Cc1ccc(=O)n(-c2ccccc2)c1", "outcome": "inactive"},
      {"smiles": "CCCCCOC(=O)CCCCC", "outcome": "inactive"},
      {"smiles": "CC(C)(O)C#CC(C)(C)O", "outcome": "inactive"},
      {"smiles": "Cn1cc(S(C)=O)c(=O)c2ccc(F)cc21", "note": "(stereo not given)", "outcome": "inactive"},
      {"smiles": "CS(=O)(=O)O", "outcome": "inactive"},
      {"smiles": "C=C(C)C(=O)OCCCCCCCC(C)C", "outcome": "inactive"},
      {"smiles": "C=C[Si](OC(=C)C)(OC(=C)C)OC(=C)C", "outcome": "inactive"},
      {"smiles": "CC(C)CNCC(C)C", "outcome": "inactive"},
      {"smiles": "O=C(CCCN1CCN(c2ccccn2)CC1)c1ccc(F)cc1", "outcome": "inactive"},
      {"smiles": "CCCCCCCCCCCC", "outcome": "inactive"},
      {"smiles": "CN1C(=O)N(C)C(O)C1O", "note": "(stereo not given)", "outcome": "inactive"},
      {"smiles": "CN1CCCC1", "outcome": "inactive"},
      {"smiles": "OCCCC1CCCCC1", "outcome": "inactive"},
      {"smiles": "O=C(O)Cc1ccc(CCNS(=O)(=O)c2ccc(Cl)cc2)cc1", "outcome": "inactive"},
      {"smiles": "OC(CCN1CCCCC1)(c1ccccc1)C1CC2C=CC1C2", "note": "(stereo not given)", "outcome": "inactive"},
      {"smiles": "Cn1c(N)c(N=O)c(=O)n(C)c1=O", "outcome": "inactive"},
      {"smiles": "ClC(Cl)(Br)Br", "outcome": "inactive"},
      {"smiles": "Cc1ccc(C#N)cc1", "outcome": "inactive"},
      {"smiles": "NC(=O)c1ccc(N)cc1", "outcome": "inactive"},
      {"smiles": "CCCCCCCCCCCCN(CCCCCCCCCCCC)CCCCCCCCCCCC", "outcome": "inactive"},
      {"smiles": "CC1=CC(C)C(C=O)CC1", "note": "(stereo not given)", "outcome": "inactive"},
      {"smiles": "CC(C)CCCC(C)N", "note": "(stereo not given)", "outcome": "inactive"},
      {"smiles": "NS(=O)(=O)c1ccc(C(=O)O)cc1", "outcome": "inactive"},
      {"smiles": "COC(=O)NN", "outcome": "inactive"},
      {"smiles": "CC/C=C\\CCOC(C)=O", "outcome": "inactive"},
      {"smiles": "O=c1n(CCO)c(=O)n(CCO)c(=O)n1CCO", "outcome": "inactive"}
    ]}
  ]
}
